# Source: ChEMBL document CHEMBL3988442, “University of Dundee, Small-Polar-MMV Screening Library” (2021)
# For some assays here: Measured potencies and affinities stand elsewhere.
# Legend:
# Design in all cases: scale not given: direction of the effect not stated beside the values
# [1] = target: Protein translocase subunit SecA (Escherichia coli (strain K12)) (UniProt P10408); assay: Assay to Identify E. coli SecA ATPase Inhibitors; format: functional; conditions: 30 µM
# [2] = target: T1, Ubiquitin-activating enzyme e1, putative (Leishmania donovani (strain BPK282A1)) (UniProt E9BSI1); assay: Leishmania donovani Ubiquitin Activating Enzyme (LdE1); format: functional; conditions: 30 µM
# T1 sequence (whole entry): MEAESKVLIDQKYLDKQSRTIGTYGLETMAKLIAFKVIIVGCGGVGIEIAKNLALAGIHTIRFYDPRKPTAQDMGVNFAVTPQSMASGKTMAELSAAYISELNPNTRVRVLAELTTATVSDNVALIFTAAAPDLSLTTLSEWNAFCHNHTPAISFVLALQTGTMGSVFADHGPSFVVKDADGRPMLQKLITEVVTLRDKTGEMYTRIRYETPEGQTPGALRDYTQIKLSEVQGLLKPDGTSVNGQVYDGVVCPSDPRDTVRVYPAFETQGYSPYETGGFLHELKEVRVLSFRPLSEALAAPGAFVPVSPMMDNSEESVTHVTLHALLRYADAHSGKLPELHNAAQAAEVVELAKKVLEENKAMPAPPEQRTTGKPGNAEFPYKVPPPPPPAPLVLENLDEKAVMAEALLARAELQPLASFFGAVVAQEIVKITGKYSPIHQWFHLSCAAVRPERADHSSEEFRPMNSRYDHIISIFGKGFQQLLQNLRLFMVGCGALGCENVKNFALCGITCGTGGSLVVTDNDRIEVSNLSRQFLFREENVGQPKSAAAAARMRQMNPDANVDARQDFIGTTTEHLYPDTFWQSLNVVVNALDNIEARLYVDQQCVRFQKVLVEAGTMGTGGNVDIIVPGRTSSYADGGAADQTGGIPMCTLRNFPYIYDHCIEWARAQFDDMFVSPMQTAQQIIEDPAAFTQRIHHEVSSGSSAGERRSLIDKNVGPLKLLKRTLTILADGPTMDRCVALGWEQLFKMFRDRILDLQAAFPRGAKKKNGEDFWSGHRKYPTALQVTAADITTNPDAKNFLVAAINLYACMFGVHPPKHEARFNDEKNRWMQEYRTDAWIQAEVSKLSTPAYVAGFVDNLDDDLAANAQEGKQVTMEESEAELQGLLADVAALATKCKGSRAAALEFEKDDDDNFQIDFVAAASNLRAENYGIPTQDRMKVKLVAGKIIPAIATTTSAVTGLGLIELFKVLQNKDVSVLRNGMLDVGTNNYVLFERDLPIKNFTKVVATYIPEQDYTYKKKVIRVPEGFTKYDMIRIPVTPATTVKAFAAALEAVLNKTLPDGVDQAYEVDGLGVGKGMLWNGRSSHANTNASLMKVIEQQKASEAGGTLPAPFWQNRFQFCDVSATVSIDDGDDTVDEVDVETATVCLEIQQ
# [3] = target: AMP-activated protein kinase, AMPK (Homo sapiens) (UniProt P54646+O43741+P54619+Q9UGJ0+Q9Y478+Q13131+Q9UGI9); assay: AMP-dependent Kinase enzyme assay. An in vitro enzyme assay that detects ADP turnover that is directly proportional to AMPK activity. This uses naive AMPK that is activated during the assay with MK-8722; format: functional; conditions: 30 µM
# [4] = target: Sialic acid-binding Ig-like lectin 9 (Homo sapiens) (UniProt Q9Y336); assay: Hs-Siglec9 ALPHAscreen SOP 20170721; conditions: 10 µM
# [5] = system: Trypanosoma cruzi; assay: Trypanosoma cruzi phosphomannomutase and mannose-1-phosphate guanylyltransferase assay; format: functional; conditions: 10 µM
# [6] = target: T2, Arginase-2, mitochondrial (Homo sapiens) (UniProt P78540); assay: in vitro enzyme assay to detect the production of urea directly proportional to the activity of Arginase II; format: functional; conditions: 33.3 µM; further: in the data most compounds retested in dose-response had high values
# T2 sequence (whole entry): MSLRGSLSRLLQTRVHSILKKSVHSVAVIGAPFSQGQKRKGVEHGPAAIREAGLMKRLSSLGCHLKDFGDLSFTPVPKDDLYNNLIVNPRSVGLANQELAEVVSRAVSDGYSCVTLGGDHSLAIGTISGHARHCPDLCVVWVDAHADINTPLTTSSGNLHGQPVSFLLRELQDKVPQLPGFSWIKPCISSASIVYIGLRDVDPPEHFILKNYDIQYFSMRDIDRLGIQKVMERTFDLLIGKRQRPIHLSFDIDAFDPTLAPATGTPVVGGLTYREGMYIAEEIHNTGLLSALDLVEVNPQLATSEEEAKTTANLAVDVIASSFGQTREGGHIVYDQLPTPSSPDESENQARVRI
# [7] = target: T3, Proteasome subunit beta (Trypanosoma cruzi) (UniProt O96673); assay: Trypanosoma cruzi proteasome chymotrypsin-like activity (TcProtChymo) assay.; further: in the data most compounds retested in dose-response had high values; format: functional; conditions: 9.37 µM
# T3 sequence (whole entry): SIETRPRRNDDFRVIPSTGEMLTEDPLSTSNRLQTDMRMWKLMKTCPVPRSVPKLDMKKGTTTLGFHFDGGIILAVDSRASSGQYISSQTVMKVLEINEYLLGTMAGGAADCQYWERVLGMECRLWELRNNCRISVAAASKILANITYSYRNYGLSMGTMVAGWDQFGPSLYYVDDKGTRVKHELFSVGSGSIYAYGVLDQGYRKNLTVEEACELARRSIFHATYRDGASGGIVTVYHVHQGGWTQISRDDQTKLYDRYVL
# [8] = species: Homo sapiens; assay: To identify inhibition of the IFN signalling (Jak-Stat) pathway via expression of an eGFP reporter gene under the control of an IFN-stimulated response element (ISRE) containing MxA promoter.; format: functional; conditions: 30 µM
# [9] = target: T4, Tyrosyl-tRNA synthetase, putative (Trypanosoma cruzi (strain CL Brener)) (UniProt Q4DSP6); assay: Trypanosoma cruzi tyrosyl tRNA synthetase (TcYRS) _High Tyrosine SOP; format: functional; conditions: 30 µM; further: in the data most compounds retested in dose-response had high values
# T4 sequence (whole entry): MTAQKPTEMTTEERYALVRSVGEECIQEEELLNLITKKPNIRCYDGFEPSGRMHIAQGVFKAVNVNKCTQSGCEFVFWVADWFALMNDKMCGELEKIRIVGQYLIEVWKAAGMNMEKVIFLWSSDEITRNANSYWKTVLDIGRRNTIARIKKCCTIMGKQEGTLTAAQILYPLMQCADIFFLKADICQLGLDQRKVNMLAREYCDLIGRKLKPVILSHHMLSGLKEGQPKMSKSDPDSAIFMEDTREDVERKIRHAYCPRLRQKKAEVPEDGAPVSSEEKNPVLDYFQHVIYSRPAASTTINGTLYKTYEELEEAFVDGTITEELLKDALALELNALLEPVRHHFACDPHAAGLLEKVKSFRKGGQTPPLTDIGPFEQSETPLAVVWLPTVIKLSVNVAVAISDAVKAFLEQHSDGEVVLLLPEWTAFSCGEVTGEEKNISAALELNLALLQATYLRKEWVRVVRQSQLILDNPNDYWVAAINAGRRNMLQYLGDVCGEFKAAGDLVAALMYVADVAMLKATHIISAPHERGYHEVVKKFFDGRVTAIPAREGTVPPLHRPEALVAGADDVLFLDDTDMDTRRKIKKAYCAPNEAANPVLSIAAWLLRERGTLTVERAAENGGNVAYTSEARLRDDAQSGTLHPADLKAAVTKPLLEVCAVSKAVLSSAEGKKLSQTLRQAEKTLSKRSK
# [10] = target: T4, Tyrosyl-tRNA synthetase, putative (Trypanosoma cruzi (strain CL Brener)); assay: Trypanosoma cruzi tyrosyl tRNA synthetase (TcYRS) SOP; format: functional; conditions: 30 µM
# [11] = target: Chromo domain-containing protein 1 (Saccharomyces cerevisiae (strain ATCC 204508 / S288c) (Baker's yeast)) (UniProt P32657); assay: ScCHD-1 Enzyme Inhibition Assay; format: functional; conditions: 30 µM; further: in the data most compounds retested in dose-response had high values
# Chromo domain-containing protein 1 (Saccharomyces cerevisiae (strain ATCC 204508 / S288c) (Baker's yeast)), sequence (P32657 whole entry, the tested form may be a part): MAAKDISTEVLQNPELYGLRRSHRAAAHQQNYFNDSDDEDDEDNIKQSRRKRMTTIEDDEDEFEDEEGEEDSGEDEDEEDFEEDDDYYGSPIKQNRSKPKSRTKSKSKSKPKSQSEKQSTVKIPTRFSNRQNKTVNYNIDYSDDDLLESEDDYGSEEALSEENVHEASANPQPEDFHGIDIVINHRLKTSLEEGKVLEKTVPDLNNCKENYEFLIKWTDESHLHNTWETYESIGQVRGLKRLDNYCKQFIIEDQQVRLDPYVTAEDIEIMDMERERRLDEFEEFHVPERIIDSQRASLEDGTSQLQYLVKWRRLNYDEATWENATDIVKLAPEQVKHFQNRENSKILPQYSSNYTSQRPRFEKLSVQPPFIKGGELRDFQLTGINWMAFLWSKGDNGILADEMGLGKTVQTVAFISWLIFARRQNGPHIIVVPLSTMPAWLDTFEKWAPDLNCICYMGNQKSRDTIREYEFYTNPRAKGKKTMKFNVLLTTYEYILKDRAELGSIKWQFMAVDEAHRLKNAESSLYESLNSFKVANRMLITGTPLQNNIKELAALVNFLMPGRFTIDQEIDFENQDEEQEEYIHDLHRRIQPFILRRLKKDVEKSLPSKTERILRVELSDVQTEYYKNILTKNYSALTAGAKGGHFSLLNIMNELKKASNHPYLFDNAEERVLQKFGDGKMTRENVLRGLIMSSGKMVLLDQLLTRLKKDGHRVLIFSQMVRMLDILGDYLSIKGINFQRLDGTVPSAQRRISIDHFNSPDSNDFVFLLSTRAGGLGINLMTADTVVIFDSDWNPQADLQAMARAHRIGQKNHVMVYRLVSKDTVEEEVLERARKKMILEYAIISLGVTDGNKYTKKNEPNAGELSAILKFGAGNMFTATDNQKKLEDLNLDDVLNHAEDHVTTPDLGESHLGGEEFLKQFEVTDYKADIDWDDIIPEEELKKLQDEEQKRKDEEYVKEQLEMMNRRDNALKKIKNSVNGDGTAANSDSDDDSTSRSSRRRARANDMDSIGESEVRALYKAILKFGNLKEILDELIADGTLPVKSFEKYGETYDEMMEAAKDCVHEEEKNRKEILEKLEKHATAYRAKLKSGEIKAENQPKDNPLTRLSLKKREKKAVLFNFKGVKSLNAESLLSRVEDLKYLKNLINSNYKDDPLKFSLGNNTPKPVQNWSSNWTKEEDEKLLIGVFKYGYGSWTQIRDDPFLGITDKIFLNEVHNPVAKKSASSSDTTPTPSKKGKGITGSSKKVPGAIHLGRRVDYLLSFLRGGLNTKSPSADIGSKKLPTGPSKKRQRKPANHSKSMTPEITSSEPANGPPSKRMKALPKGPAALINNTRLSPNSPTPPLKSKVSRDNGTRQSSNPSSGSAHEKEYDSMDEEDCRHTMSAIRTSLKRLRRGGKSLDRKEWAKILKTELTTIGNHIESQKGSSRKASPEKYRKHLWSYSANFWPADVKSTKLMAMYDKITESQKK
# Protein translocase subunit SecA (Escherichia coli (strain K12)), sequence (P10408 whole entry): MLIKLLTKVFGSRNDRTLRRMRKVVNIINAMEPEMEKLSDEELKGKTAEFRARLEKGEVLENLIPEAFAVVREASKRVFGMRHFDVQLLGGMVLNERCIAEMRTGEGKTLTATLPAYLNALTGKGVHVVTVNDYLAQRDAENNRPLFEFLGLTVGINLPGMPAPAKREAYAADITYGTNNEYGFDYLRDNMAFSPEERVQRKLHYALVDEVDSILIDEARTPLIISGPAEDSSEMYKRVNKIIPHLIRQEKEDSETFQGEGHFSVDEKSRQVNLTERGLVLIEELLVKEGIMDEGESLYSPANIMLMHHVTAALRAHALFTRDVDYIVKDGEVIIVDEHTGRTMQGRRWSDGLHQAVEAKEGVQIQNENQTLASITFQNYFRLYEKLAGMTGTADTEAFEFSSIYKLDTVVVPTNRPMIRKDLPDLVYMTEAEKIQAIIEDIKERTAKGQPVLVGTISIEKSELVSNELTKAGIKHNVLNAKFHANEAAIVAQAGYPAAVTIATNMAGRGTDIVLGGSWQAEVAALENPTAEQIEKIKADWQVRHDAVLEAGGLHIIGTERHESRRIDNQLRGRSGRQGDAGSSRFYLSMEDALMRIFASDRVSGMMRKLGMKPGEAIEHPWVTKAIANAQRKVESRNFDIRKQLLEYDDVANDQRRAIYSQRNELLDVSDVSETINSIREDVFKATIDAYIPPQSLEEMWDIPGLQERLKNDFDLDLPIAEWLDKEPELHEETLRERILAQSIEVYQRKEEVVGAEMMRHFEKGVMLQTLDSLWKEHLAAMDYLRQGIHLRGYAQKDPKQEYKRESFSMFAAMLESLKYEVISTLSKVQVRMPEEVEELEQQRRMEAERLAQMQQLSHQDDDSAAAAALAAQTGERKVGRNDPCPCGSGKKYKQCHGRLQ
# Sialic acid-binding Ig-like lectin 9 (Homo sapiens), sequence (Q9Y336 whole entry): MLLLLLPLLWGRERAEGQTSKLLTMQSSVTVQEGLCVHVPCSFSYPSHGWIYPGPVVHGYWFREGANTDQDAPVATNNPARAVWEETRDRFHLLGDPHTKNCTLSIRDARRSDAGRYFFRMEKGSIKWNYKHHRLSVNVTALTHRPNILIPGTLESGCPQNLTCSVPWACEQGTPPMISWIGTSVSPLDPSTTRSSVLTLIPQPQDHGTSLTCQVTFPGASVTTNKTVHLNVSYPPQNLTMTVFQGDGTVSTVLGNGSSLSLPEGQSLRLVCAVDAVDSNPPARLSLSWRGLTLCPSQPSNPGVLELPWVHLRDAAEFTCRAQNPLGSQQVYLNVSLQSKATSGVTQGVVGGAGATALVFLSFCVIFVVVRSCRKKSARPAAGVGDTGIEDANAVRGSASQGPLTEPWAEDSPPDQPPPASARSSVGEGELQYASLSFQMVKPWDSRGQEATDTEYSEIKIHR
Compound,Percent Effect [1] [%],Percent Effect [2] [%],Percent Effect [3] [%],Percent Effect [4] [%],Percent Effect [5] [%],Percent Effect [6] [%],Percent Effect [7] [%],Percent Effect [8] [%],Percent Effect [9] [%],Percent Effect [10] [%],Percent Effect [11] [%]
COc1cccc2c1ccn2CCNC(=O)C(C)C,-1.68,20,0.539,3.44,0.393,-1.94,18.5,26.9,7.41,12.8,-3.78
CCn1cnnc1C1CCN(C(=O)C(OC)c2ccccc2)CC1 (configuration not stated),-2.02,18.2,6.32,-9.96,5.58,-1.05,17.9,-11,8.57,18.8,-17.7
CC(C)n1c(=O)nc2n1C(=O)N(c1ccc(F)cc1)C2,-3.14,13.2,0.365,6.05,0.682,-2.37,13.9,-9.89,4.25,7.79,-5.52
CC(C)N1CCOCC2(CN(Cc3nccs3)CCO2)C1 (configuration not stated),-5.04,20.8,-4.7,-3.15,2.66,0.645,16.7,3.46,9.52,14.1,-7.32
CCc1nc(C2CCCN2C(=O)CCc2ccc3c(c2)OCO3)no1 (configuration not stated),-3.47,-5.41,2.98,5.83,3.62,-3.14,-6.46,10.2,1.98,1.22,10.8
CCC(=O)N1CCN(C(=O)CCn2cccn2)CC1,-1.61,24.3,-7.17,0.998,6.96,0.554,8.62,5.89,6.93,25.6,-6.76
CC(C)c1nc(C2CCCN2Cc2ccccc2C#N)no1 (configuration not stated),-1.53,-13,-3.89,11.4,5.24,1.07,-4.22,5.77,5.83,12.2,73.9
Cc1nn(C)c(C)c1C1CCCN1C(=O)c1cnc2n[nH]c(C)c2c1 (configuration not stated),-5.23,16.2,-5.44,13.8,5.66,0.554,0,9.61,4.95,18.3,-3.42
CCOCC1CN(C(=O)N(C)C)Cc2nn(C)cc21 (configuration not stated),-3.04,8,-0.352,2.29,-0.579,-40.3,8.03,-8.7,1.04,10,-7.3
Cc1cc(C)n(CC2CCCN2CC(=O)N(C)Cc2cnn(C)c2)n1 (configuration not stated),-5.54,8.11,-10.7,3.9,1.04,-4.01,13,9.55,6.4,13.6,-11.6
Cc1cc(C2CCCN2CCCc2nc3ccccc3o2)on1 (configuration not stated),0.895,5.41,-3.23,0.643,-3.87,21.6,1.62,2.07,4.43,6.17,-3.04
O=C(CN1CC(n2cccn2)C1)NCCCc1ccccc1,0.869,-13.5,10.2,12.8,6.41,1.29,-0.179,-9.65,1.98,11,1.45
Cc1nn(C)c(C)c1C1CCCN1Cc1cccc(C(=O)N(C)C)c1 (configuration not stated),-2.08,7.59,-8.35,3.65,4.06,0.76,2.54,-16.6,4.43,8.86,0.0198
O=C1N(Cc2ccc(F)c(F)c2)CCCC12CCN(C1CCSCC1)C2 (configuration not stated),-4.12,-8,-4.64,30.2,9.25,23.4,9.77,3.27,15.8,25.9,0.965
Cc1cc(C)n(CC2CCCN2C(=O)c2ccc(C(N)=O)cn2)n1 (configuration not stated),-6.82,16.5,1.06,-0.198,2.56,1.5,7.38,7.83,-3.12,17.7,-27.9
CCC(=O)N1CCC(c2nc3ccc(NC(C)C)cn3n2)CC1,-5.82,-5.41,-88.4,0.275,-1.56,-0.833,1.44,-2.11,1.98,1.22,-4.18
Cc1nc(C)n(CC2CN(CC(=O)Nc3cccnc3)CCO2)n1 (configuration not stated),-3.48,4.17,1.48,-1.08,-0.486,2.65,2.1,-1.3,4.21,5.13,0.336
CC(c1ccc(Cl)cc1)N1CCN(CCS(C)(=O)=O)CC1 (configuration not stated),-3.62,5.41,0.609,6.25,-0.579,3.81,14,10.3,3.7,14.6,-5.14
NCC1Cn2nnc(-c3cccc(F)c3)c2CO1 (configuration not stated),-1.49,-20.8,2.11,0.572,8.75,-1.38,7.99,-8.6,3.23,3.7,-4.31
CC(C)c1nc2n(n1)CC(NCc1nnnn1C1CC1)CC2 (configuration not stated),-2.7,32.4,-23.1,6.96,3.87,-15.6,7.39,9.98,4.43,18.5,-10.6
O=C(O)CCc1cc2n(n1)CCCN(C(=O)c1ccc3cc[nH]c3c1)C2,-2.97,16.2,-5.19,10.7,4.05,10.5,11.9,-2.64,7.94,17.1,-3.38
O=C(NCCCn1cncn1)N1CCCC(N2CCCC2)C1 (configuration not stated),-3.14,21.1,-6.64,-3.21,3.01,2.3,13.4,14.6,5.39,19.5,-10.5
